# From the supplement of paper PMC8728848
# This is one part of a sample in which the strongest signals are shown more often than they occur.
# B1: Gal 3 (Homo sapiens), P17931 (protein)
# chain: MADNFSLHDALSGSGNPNPQGWPGAWGNQPAGAGGYPGASYPGAYPGQAPPGAYPGQAPPGAYHGAPGAYPGAPAPGVYPGPPSGPGAYPSSGQPSAPGAYPATGPYGAPAGPLIVPYNLPLPGGVVPRMLITILGTVKPNANILDFQRGNDVAFHFNPRFNENNRRVIVCNTKLDNNWGREERQSVFPFESGKPFKIQVLVEPDHFKVAVNDAHLLQYNHRVKKLNEISKLGISGDIDLTSASYTMI
# What was measured:
# Experiment in all cases: glycan array binding signal (z-score within array); higher = stronger binding
# Conditions in all cases: glycan notation: IUPAC condensed, linker removed
# [1] = target: Fuc(a1-2)Gal(b1-3)GlcNAc(b1-3)Gal(b1-4)Glc
# Summary of the method: (§1)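 Negative Z-scores can be read as non-binding. The Z-score is calculated within each array and then averaged across arrays of one protein sequence at different concentrations or buffers and across linkers. Arrays, 3228 in all, were curated from the Consortium for Functional Glycomics database and kept only where the protein sequence was available.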
# [2] = target: Fuc(a1-2)Gal(b1-3)[Fuc(a1-4)]GlcNAc(b1-3)[Gal(b1-4)GlcNAc(b1-6)]Gal(b1-4)Glc
# Summary of the method: as §1
# [3] = target: Fuc(a1-2)Gal(b1-4)GlcNAc(b1-3)Gal(b1-4)GlcNAc(b1-3)Gal(b1-4)GlcNAc
# Summary of the method: as §1
# [4] = target: Fuc(a1-2)[Gal(a1-3)]Gal(b1-3)GlcNAc(b1-2)Man(a1-3)[Fuc(a1-2)[Gal(a1-3)]Gal(b1-3)GlcNAc(b1-2)Man(a1-6)]Man(b1-4)GlcNAc(b1-4)GlcNAc
# Summary of the method: as §1
# [5] = target: Fuc(a1-2)[Gal(a1-3)]Gal(b1-4)GlcNAc(b1-2)Man(a1-3)[Fuc(a1-2)[Gal(a1-3)]Gal(b1-4)GlcNAc(b1-2)Man(a1-6)]Man(b1-4)GlcNAc(b1-4)GlcNAc
# Summary of the method: as §1
# [6] = target: Fuc(a1-2)[GalNAc(a1-3)]Gal(b1-4)GlcNAc
# Summary of the method: as §1
# [7] = target: Fuc(a1-2)[GalNAc(a1-3)]Gal(b1-4)GlcNAc(b1-2)Man(a1-3)[Fuc(a1-2)[GalNAc(a1-3)]Gal(b1-4)GlcNAc(b1-2)Man(a1-6)]Man(b1-4)GlcNAc(b1-4)GlcNAc
# Summary of the method: as §1
# [8] = target: Fuc(a1-2)[GalNAc(a1-3)]Gal(b1-4)GlcNAc(b1-3)Gal(b1-4)GlcNAc(b1-3)Gal(b1-4)GlcNAc
# Summary of the method: as §1
# [9] = target: Fuc(a1-2)[GalNAc(b1-3)]Gal
# Summary of the method: as §1
# [10] = target: Fuc(a1-3)[Gal(b1-4)]GlcNAc6S
# Summary of the method: as §1
# [11] = target: Gal(a1-3)Gal(b1-4)GlcNAc(b1-3)GalNAc
# Summary of the method: as §1
# [12] = target: Gal(a1-3)[Gal(a1-4)]Gal(b1-4)GlcNAc
# Summary of the method: as §1
# [13] = target: Gal(a1-4)Gal(b1-3)GlcNAc(b1-2)Man(a1-3)[Gal(a1-4)Gal(b1-3)GlcNAc(b1-2)Man(a1-6)]Man(b1-4)GlcNAc(b1-4)GlcNAc
# Summary of the method: as §1
# [14] = target: Gal(b1-3)Gal(b1-4)GlcNAc(b1-2)Man(a1-3)[Gal(b1-3)Gal(b1-4)GlcNAc(b1-2)Man(a1-6)]Man(b1-4)GlcNAc(b1-4)GlcNAc
# Summary of the method: as §1
# [15] = target: Gal(b1-3)GalNAc(a1-3)[Fuc(a1-2)]Gal(b1-4)GlcNAc
# Summary of the method: as §1
# [16] = target: Gal(b1-3)[Neu5Ac(b2-6)]GalNAc
# Summary of the method: as §1
# [17] = target: Gal(b1-4)GlcNAc(b1-2)[Gal(b1-4)GlcNAc(b1-4)]Man(a1-3)[Gal(b1-4)GlcNAc(b1-2)[Gal(b1-4)GlcNAc(b1-6)]Man(a1-6)]Man(b1-4)GlcNAc(b1-4)GlcNAc
# Summary of the method: as §1
# [18] = target: Gal(b1-4)GlcNAc(b1-3)Gal(b1-3)GlcNAc
# Summary of the method: as §1
# [19] = target: Gal(b1-4)GlcNAc(b1-3)Gal(b1-4)GlcNAc(b1-3)Gal(b1-4)GlcNAc
# Summary of the method: as §1
# [20] = target: Gal(b1-4)GlcNAc(b1-3)[GlcNAc(b1-6)]Gal(b1-4)GlcNAc
# Summary of the method: as §1
# [21] = target: Gal3S(b1-4)[Fuc(a1-3)]Glc
# Summary of the method: as §1
# Gal6S(b1-4)Glc = target: Gal6S(b1-4)Glc
# Summary of the method: as §1
# [22] = target: GalNAc(b1-3)Gal(a1-6)Gal(b1-4)Glc
# Summary of the method: as §1
# [23] = target: GlcNAc(a1-6)Gal(b1-4)GlcNAc
# Summary of the method: as §1
# [24] = target: GlcNAc(b1-4)GlcNAc(b1-4)GlcNAc(b1-4)GlcNAc(b1-4)GlcNAc
# Summary of the method: as §1
# [25] = target: GlcNAc(b1-6)Gal(b1-4)GlcNAc
# Summary of the method: as §1
# GlcNAc(b1-6)GalNAc = target: GlcNAc(b1-6)GalNAc
# Summary of the method: as §1
# Kdn(a2-3)Gal(b1-4)Glc = target: Kdn(a2-3)Gal(b1-4)Glc
# Summary of the method: as §1
# Kdn(a2-3)Gal(b1-4)GlcNAc = target: Kdn(a2-3)Gal(b1-4)GlcNAc
# Summary of the method: as §1
# [26] = target: Man(a1-2)Man(a1-6)[Man(a1-3)]Man(a1-6)[Man(a1-2)Man(a1-2)Man(a1-3)]Man
# Summary of the method: as §1
binder,measurement,setting,value
B1,glycan array binding signal (z-score),[1],1.9
same,glycan array binding signal (z-score),[2],-0.331
same,glycan array binding signal (z-score),[3],3.62
same,glycan array binding signal (z-score),[4],3.84
same,glycan array binding signal (z-score),[5],5.09
same,glycan array binding signal (z-score),[6],2.16
same,glycan array binding signal (z-score),[7],4.33
same,glycan array binding signal (z-score),[8],4.1
same,glycan array binding signal (z-score),[9],-0.382
same,glycan array binding signal (z-score),[10],-0.391
same,glycan array binding signal (z-score),[11],0.949
same,glycan array binding signal (z-score),[12],-0.388
same,glycan array binding signal (z-score),[13],-0.389
same,glycan array binding signal (z-score),[14],4.28
same,glycan array binding signal (z-score),[15],2.57
same,glycan array binding signal (z-score),[16],-0.386
same,glycan array binding signal (z-score),[17],2.3
same,glycan array binding signal (z-score),[18],2.35
same,glycan array binding signal (z-score),[19],4.37
same,glycan array binding signal (z-score),[20],-0.307
same,glycan array binding signal (z-score),[21],-0.39
same,glycan array binding signal (z-score),Gal6S(b1-4)Glc,-0.376
same,glycan array binding signal (z-score),[22],-0.388
same,glycan array binding signal (z-score),[23],-0.392
same,glycan array binding signal (z-score),[24],-0.379
same,glycan array binding signal (z-score),[25],-0.389
same,glycan array binding signal (z-score),GlcNAc(b1-6)GalNAc,-0.391
same,glycan array binding signal (z-score),Kdn(a2-3)Gal(b1-4)Glc,-0.391
same,glycan array binding signal (z-score),Kdn(a2-3)Gal(b1-4)GlcNAc,-0.386
same,glycan array binding signal (z-score),[26],-0.379
